This is part of a sample that, as a whole, favours compounds with a hit. Of some 79,000 tested, about 15% had one in any assay. Cut-off read from the data, not from the text of the source: active = growth inhibition above about 70%; inactive = the rest.
Columns and labels:
[1] = NCI Yeast Anticancer Drug Screen. Data for the rad50 strain (AID 155);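 note: 0% = growth of vehicle-only cultures of the same strain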; conditions: S. cerevisiae rad50 strain growth inhibition; at 50.0 µM; active compounds read high
Method in brief: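 DNA repair mutant yeast, compound exposure, growth read-out; inhibition is taken relative to vehicle.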

[2] = NCI Yeast Anticancer Drug Screen. Data for the mec2-1 strain (AID 157); conditions: S. cerevisiae mec2-1 strain, at 50.0 µM, active compounds read high
Method in brief: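 Strain: mec2-1 (DNA repair/cell cycle alteration). Compound exposure, then growth measured; inhibition expressed relative to vehicle.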

[3] = NCI Yeast Anticancer Drug Screen. Data for the sgs1 mgt1 strain (AID 161);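 note: 0% = growth of cultures given vehicle only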; conditions: S. cerevisiae sgs1 mgt1 strain, at 50.0 µM, active compounds read high
Method in brief: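 Genetically altered yeast, compound exposure, growth inhibition relative to vehicle.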

[4] = NCI Yeast Anticancer Drug Screen. Data for the cln2 rad14 strain (AID 165);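 note: 0% = growth equal to vehicle treated cultures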; conditions: S. cerevisiae cln2 rad14 strain, at 50.0 µM, active compounds read high
Method in brief: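 Compounds are applied to the cln2 rad14 yeast strain, and growth is then compared with that of vehicle-treated cultures to give inhibition.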

[5] = NCI Yeast Anticancer Drug Screen. Data for the bub3 strain (AID 167); conditions: S. cerevisiae bub3 mutant strain, at 50.0 µM, active compounds read high
Method in brief: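 In this screen, a yeast mutant lacking normal mitotic checkpoint function is challenged with compound. Relative growth versus vehicle gives the inhibition value.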

[6] = NCI Yeast Anticancer Drug Screen. Data for the mlh1 rad18 strain (AID 175); conditions: S. cerevisiae mlh1 rad18 strain growth inhibition; at 50.0 µM; active compounds read high
Method in brief: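 Read-out is yeast growth inhibition, calculated against vehicle-only controls. The compound was applied to a strain engineered with DNA damage repair alterations.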

Measured: growth inhibition

C=C(C(=C)P(=S)(c1ccccc1)c1ccccc1)P(=S)(c1ccccc1)c1ccccc1
inactive: [1] -10% | [2] -10.7% | [3] -37.1% | [4] -7.15% | [5] -5.8% | [6] -16.3%

CC(=O)Oc1cccc(CN2CCc3ccccc3C2)c1
inactive: [1] -3.05% | [2] -7.95% | [3] 1.55% | [4] -31.2% | [5] 8.8% | [6] -24.1%

CCOC(=O)C(NC(=O)c1ccccc1)(c1ccc(S(=O)(=O)Nc2onc(C)c2C)cc1)C(F)(F)F (stereo not given)
inactive: [1] 7.3% | [2] -8.9% | [3] -18.9% | [4] -12.1% | [5] -10.6% | [6] -4.25%

CCCC(=O)Nc1ccccc1
inactive: [1] 18.1% | [2] -15.8% | [3] 8.75% | [4] 7% | [5] -4.75% | [6] 19.6%

O=S(=O)(O)C(O)C(c1ccccc1)c1ccccc1 (stereo not given)
inactive: [1] -16.1% | [2] -15.8% | [3] -15.6% | [4] -15.8% | [5] -7.2% | [6] -31.9%

O=C(O)c1oc(C(=O)O)c(C(=O)O)c1C(=O)O
inactive: [1] -15% | [2] -38.1% | [3] -18.6% | [4] -28.6% | [5] -32.1% | [6] 7.6%

C#CCOCC12C=CC(O1)C1C(=O)OCC12 (stereo not given)
inactive: [1] -9.45% | [2] 9.65% | [3] -12.8% | [4] 18.9% | [5] 21% | [6] 41.9%

CN1CCCC2C(c3ccccc3)C(C3=NCCCC3)C(c3ccccc3)CC21 (stereo not given)
inactive: [1] -18.9% | [2] -3.2% | [3] -23.1% | [4] -28.6% | [5] -64.9% | [6] -60.4%

O=C(O)c1cccc([N+](=O)[O-])c1C(=O)O
inactive: [1] 15.3% | [2] 11.3% | [3] 11.4% | [4] 7.9% | [5] -1.9% | [6] 17.2%

S=c1[nH]nc(SCc2ccc(Cl)cc2Cl)c2[nH]cnc12
inactive: [1] -2.15% | [2] 1.4% | [3] 11.4% | [4] -32.4% | [5] -0.5% | [6] -6%

COc1c(C)c(C)c(OC(C)=O)c(C)c1Br
inactive: [1] -10.2% | [2] -4.9% | [3] -1.95% | [4] -3.1% | [5] -2.1% | [6] -9.3%

N#[N+]c1ccc2c(c1)C(=O)c1ccccc1-2
inactive: [1] 3.2% | [2] 0.05% | [3] -0.6% | [4] -46.2% | [5] 8.6% | [6] -6.65%

NNC(=O)c1ccc(OCc2nc3ccccc3[nH]2)cc1
inactive: [1] -14.8% | [2] -31.9% | [3] 1.2% | [4] 5.1% | [5] -87.2% | [6] -18.7%

CCN(CCO)CC(=O)c1cc(Cl)ccc1OC
inactive: [1] -3.85% | [2] 13.6% | [3] 16.2% | [4] -37% | [5] 6.55% | [6] 19.4%

CCCCCCCCCCCCCCCCC(C)=O
inactive: [1] 2.2% | [2] 20.6% | [3] 5% | [4] -16.6% | [5] 21.9% | [6] -11.7%

COC(=O)C1CC/C(=N\Nc2ccc([N+](=O)[O-])cc2[N+](=O)[O-])CC1C(=O)OC (stereo not given)
inactive: [1] 10.2% | [2] -5.75% | [3] -8.75% | [4] -1.65% | [5] 5.2% | [6] 19.6%

N#Cc1cc([N+](=O)[O-])ccc1NC(=O)C(=O)Nn1c(=S)[nH]c2ccccc2c1=O
inactive: [1] -2.25% | [2] -2.6% | [3] -34.5% | [4] 14.6% | [5] 10.3% | [6] 5.9%

COC(=O)C(O)C(O)C(O)C(O)C(O)CO (stereo not given)
inactive: [1] -1.4% | [2] -12.1% | [3] 0.25% | [4] -45.4% | [5] -8.6% | [6] -5.3%

N#CCCCO
inactive: [1] -1.25% | [2] 11.6% | [3] 7.45% | [4] -4.55% | [5] 0.3% | [6] -11.8%

CCOC(=O)c1cnc2ccccc2c1OCC
inactive: [1] -5.45% | [2] -12.2% | [3] -6.5% | [4] -43.9% | [5] 2.55% | [6] 0.55%

From PubChem BioAssay (NCI)
